Screening results: PubChem BioAssay, several laboratories
Hits are enriched below; roughly 28% of the tested compounds scored in any of these assays.
CYP2C9 activ: CYP2C9 (human) activation; P11712; recombinant CYP2C9, luciferin-H conversion, luminescence; stronger effect = higher value; factor 1 = untreated enzyme, 0 = blocked; activation factor at 5 µM; hit rate 1.4% among 96,000; AID 1024;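 active = activation factor of 2 or more for CYP2C9 at a 5 µM dose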;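 also: 0 = sulfaphenazole-blocked wells and 1 = vehicle-only wells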
CYP2C9 inhib: inhibitors of human CYP2C9; P11712; CYP2C9 Supersomes, luciferin-H conversion, luminescence; inhibition, % at 5 µM; hit rate 20% among 96,000; AID 777;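 active = blocking of liver enzyme CYP2C9 beyond about 50% at 5 µM, limit read from the data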
CYP2C19 inhib: inhibitors of human CYP2C19 | P33261 | CYP2C19 Supersomes, luciferin-H EGE luminescence, 30 min | inhibition, % at 5 µM | hit rate 21% among 96,000 | AID 778;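 active = CYP2C19 inhibition above a set limit at 5 µM in the primary screen, cut at about 50% in these data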;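 also: plate controls were negative control wells for no effect and 2.5 mM tranylcypromine positive control for full effect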
CYP2C19 activ: increases human CYP2C19 enzyme activity; P33261; recombinant CYP2C19, luciferin-H EGE luminescence; stronger effect = higher value; 0 = fully inhibited enzyme, 1 = untreated enzyme; activation factor at 5 µM; 96,000 tested, under 10 active; AID 1025;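 active = activation factor of at least 2 at 5 µM in the primary screen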;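 also: 0 = wells with 2.5 mM tranylcypromine and 1 = vehicle-only wells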
hDAT+cocaine: modulates human dopamine transporter uptake under cocaine. Q01959. LLC-PK1 hDAT cells, [14C]-dopamine uptake with cocaine IC80; actives deviate in either direction. B-score at 10 µM. hit rate 1.3% among 110,000. AID 449768;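 active = Z score or B-score, a plate-position-corrected score, falls beyond the plate's 99.7% confidence bounds, in either direction; inactive = both scores lie inside the 99.7% bounds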;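 also: scored against the spread of the other compound wells on the same plate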
Target sequence (Q01959 whole entry, looked up): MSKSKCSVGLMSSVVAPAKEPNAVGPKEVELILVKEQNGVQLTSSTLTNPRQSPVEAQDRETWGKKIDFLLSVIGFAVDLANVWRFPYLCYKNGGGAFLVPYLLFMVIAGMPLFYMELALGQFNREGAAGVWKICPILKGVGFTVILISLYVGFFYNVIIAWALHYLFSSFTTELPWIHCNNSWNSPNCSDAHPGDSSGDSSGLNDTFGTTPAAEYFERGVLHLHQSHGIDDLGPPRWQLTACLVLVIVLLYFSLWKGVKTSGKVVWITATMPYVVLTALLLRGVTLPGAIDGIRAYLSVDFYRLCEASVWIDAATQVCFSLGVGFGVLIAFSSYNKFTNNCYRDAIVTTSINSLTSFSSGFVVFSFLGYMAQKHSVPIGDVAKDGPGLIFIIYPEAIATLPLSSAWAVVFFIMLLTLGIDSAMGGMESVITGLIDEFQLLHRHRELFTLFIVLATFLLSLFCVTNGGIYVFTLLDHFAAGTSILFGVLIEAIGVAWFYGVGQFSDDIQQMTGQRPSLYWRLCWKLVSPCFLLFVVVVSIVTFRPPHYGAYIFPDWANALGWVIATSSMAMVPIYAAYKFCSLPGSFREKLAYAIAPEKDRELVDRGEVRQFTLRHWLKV
D1 mod: D1 dopamine receptor (human) allosteric modulation | P21728 | HEK293 D1, CRE-luciferase, dopamine EC30 potentiation; actives deviate in either direction | B-score at 10 µM | hit rate 5.9% among 58,000 | AID 641;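 active = luminescence count or its row- and column-corrected plate score outside the 99.7% band of the plate's sample wells, on either side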
D1 mod confirm: confirmation of human D1 dopamine receptor allosteric modulators. shares compounds with D1 mod. AID 642. luminescence at 10 µM. hit rate 88% among 2,200. HEK293 D1 CRE-luciferase, dopamine EC30 potentiation; stronger effect = higher value;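 active = luminescence in either of two replicates above the same-plate mean plus 3 SD of the low-dose dopamine control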
D1 no dopamine: activates D1 CRE-luciferase signal without dopamine present; luminescence at 10 µM; AID 646; shares compounds with D1 mod; hit rate 0.8% among 1,900; HEK293 D1 CRE-luciferase, luminescence, no dopamine; stronger effect = higher value; in the data active = luminescence above about 3900
Isoprot counter: isoproterenol response counter-screen activity for D1 modulators; hit rate 63% among 2,200; HEK293 D1 CRE-luciferase, isoproterenol EC30 counter-screen; AID 647; shares compounds with D1 mod; calls only at 10 µM;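 active = luminescence in either replicate above plate mean of wells with a partly effective reference agonist dose plus 3 SD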;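 also: isoproterenol raises cAMP through native beta-adrenoceptor Gs so signal bypasses D1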
* = called active by the depositor; i = inactive; . = no result shown; + = active, no number.

SMILES	CYP2C9 activ	CYP2C9 inhib	CYP2C19 inhib	CYP2C19 activ	hDAT+cocaine	D1 mod	D1 mod confirm	D1 no dopamine	Isoprot counter
Cn1cccc1C1NC(=O)c2c(sc3c2CCC(C(C)(C)C)C3)N1 (stereo unspecified)	0.9	6	0	1	-0.08	3*	7568*	1776	i
CC(C)NS(=O)(=O)c1ccc(CCC(=O)NCc2ccc3c(c2)OCO3)cc1	.	.	.	.	-0.91	.	.	.	.
Cc1ccc(-c2cccc(NC(=O)C3C4C=CC(C4)C3C(=O)O)c2)o1 (stereo unspecified)	1	2	-3	1	1.5	.	.	.	.
CSc1nc(-c2ccccc2)nc2[nH]ccc(=O)c12	.	.	.	.	.	0.21	.	.	.
N#Cc1ccccc1Cn1c(=O)n(Cc2ccc(C(=O)NCc3ccco3)cc2)c(=O)c2sccc21	0.6	36	-8	1.1	0.37	16*	10644*	1632	+
O=c1[nH]c(C2CCCN(S(=O)(=O)c3ccccc3)C2)nc2c1nnn2Cc1ccccc1 (stereo unspecified)	0.2	81*	44	0.6	-0.45	4.2*	10532*	.	+
CCOc1cc(C(=O)NCCOC)ccc1OC	1	-3	2	1	-0.87	4.8*	7216*	1968	i
Nc1ccccc1N1CCOCC1	1	4	1	1	-0.52	.	.	.	.
CCSc1nc(-c2ccco2)ccc1C#N	0.7	27	-1	1	0.26	2.7*	6188*	1560	i
COC(=O)CCc1c(C)c(C#N)c2nc3ccccc3n2c1N1CCCC1	0.6	37	9	0.9	-0.77	5.5*	10456*	.	+
COCCNC(=O)CSc1nc2cc(OC)c(OC)cc2c(=O)n1Cc1ccc(OC)cc1	0.6	43	11	0.9	0.16	1.1	.	.	.
COc1ccc(-c2noc(CSc3nc(-c4ccccc4)cc(=O)[nH]3)n2)cc1OC	0.4	60*	44	0.6	0.14	7.6*	7928*	.	+
Cc1sc(NC(=O)CSc2nnc(COc3ccccc3)n2C)c(C#N)c1C	0.9	13	10	0.9	-1	6.8*	6452	1688	i
CC(C)Sc1nc2c(c(=O)[nH]c(=O)n2C)n1CCc1ccccc1	0.9	8	14	0.9	-0.75	26*	24288*	1728	+
O=C(CCN1CCN(c2ccccc2)CC1)Nc1ccc(Cl)cc1	.	.	.	.	-0.094	.	.	.	.
Cc1cc(C)c(C(=O)c2ccc(C(=O)NC(C)(C)C)cc2)c(C)c1	0.8	20	30	0.7	-0.55	.	.	.	.
O=c1[nH]c(C2CCCN(S(=O)(=O)c3ccccc3)C2)nc2c1nnn2Cc1ccccc1F (stereo unspecified)	.	.	.	.	-1	6.8*	12364*	1664	+
CCOC(=O)c1c(C)nc2c3ccccc3ccn12	0.8	20	25	0.8	-0.11	5.3*	19468*	1592	+
COc1ccc(Nc2cc(C)nc(N3CCOCC3)n2)cc1	1	4	11	0.9	1.8	3.6*	8656*	1964	+
CCCc1nc2c(nnn2Cc2ccccc2)c(=O)[nH]1	1	0	78*	0.2	-1.2	7.1*	11892*	1408	+
COC(=O)/C(=C1/Oc2cc3c(cc2S1)OCO3)C(F)(F)F	1.1	-7	-2	1	0.42	3.4*	11868*	1480	i
Cc1nnc(SC(C)C(=O)Nc2ccc(S(=O)(=O)N3CCCCCC3)cc2)s1 (stereo unspecified)	0.6	44	25	0.7	0.47	0.21	.	.	.
O=C1CC(c2ccccc2)C(C(=O)O)N1 (stereo unspecified)	1.6	-55	21	0.8	0.7	15*	4528	.	i
CCOC(=O)c1c(NC(=O)OC)sc(C(=O)N(CC)CC)c1C	0.3	67*	56*	0.4	0.089	4.2*	8956*	1472	+
CCOC(=O)c1c(C)oc2cc(Br)c(O)c(Br)c12	0.3	67*	-2	1	0.36	7.9*	9840*	1808	i
SMILES	CYP2C9 activ	CYP2C9 inhib	CYP2C19 inhib	CYP2C19 activ	hDAT+cocaine	D1 mod	D1 mod confirm	D1 no dopamine	Isoprot counter
CCOC(=O)CCCc1sc(N)nc1-c1[nH]c(=O)[nH]c1C	1	-4	-17	1.2	-0.65	-0.56	.	.	.
CC(=O)NCCNC(=O)CCNC(=O)c1ccc(Cl)cc1	0.9	6	8	0.9	-0.64	.	.	.	.
N/C(=N/O)c1nc(N2CCCCC2)nc(N2CCCCC2)n1	.	.	.	.	1.7	5.2*	18416*	1644	+
CN(C)c1ccc(C(=O)Nc2cc(C(F)(F)F)ccc2-n2cncn2)cc1	1	-4	-7	1.1	-0.41	.	.	.	.
CCC(C)(C)NC(=O)C(OC(=O)c1cc2sccc2n1C)c1ccc(OC)cc1 (stereo unspecified)	0.9	8	2	1	-0.45	-0.5	.	.	.
COCCNC(=O)C(C)N(c1ccc(OC)cc1)S(C)(=O)=O (stereo unspecified)	1.3	-29	23	0.8	0.26	.	.	.	.
CCOC(=O)C(Sc1nnc2c3ccccc3n(CC)c2n1)C(=O)OCC	0.6	36	32	0.7	-0.74	5.2*	11136*	1560	+
O=c1c2c3n(c(=S)nc2[nH]n1-c1ccccc1)CCCCC3	1.1	-10	-18	1.2	-0.92	.	.	.	.
CN(CC(=O)NCCc1ccccc1)S(=O)(=O)c1ccc(Br)cc1	1.8	-76	47	0.5	-1.5	.	.	.	.
CCC(=O)NCCCc1nc(-c2ccccc2)no1	.	.	.	.	-0.53	.	.	.	.
CCC1CCc2c(sc3ncnc(N4CCOCC4)c23)C1 (stereo unspecified)	0.6	43	89*	0.1	0.28	17*	15132*	1584	+
Cc1cc(C)nc(NS(=O)(=O)c2ccc(NC(=O)COc3ccccc3)cc2)n1	0.8	18	0	1	3.8	.	.	.	.
C=CCn1c(NCCO)nc2sc3c(c2c1=O)CCC3	0.9	9	13	0.9	-0.019	11*	6332	1628	i
CCS(=O)(=O)n1nc(-c2ccc(Cl)cc2)nc1N	0.9	8	53*	0.5	0.042	5*	8932*	1784	+
COc1ccc(C2CC(c3ccc(Cl)cc3)Nc3nc(NC(=O)c4ccco4)nn32)cc1 (stereo unspecified)	.	.	.	.	0.33	-0.085	.	.	.
